Results: PubChem BioAssay AID652126 (The Scripps Research Institute Molecular Screening Center, 2013)
Among all 370,000 compounds or so, about 3,700 (1%) were called active. The sample holds actives, similar compounds and a random draw of the others, so the mix is not that of the screen. Unmarked numbers belong to inactive results.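 How the source made its calls: active means activation above the mean over all tested compounds plus 3 SD (cut at about 0.9% in these data); inactive means the rest.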

These compounds were tested on Nuclear hormone receptor DAF-12 (Strongyloides stercoralis) (assay: ssDAF-12 driven luciferase reporter activation – cell-based, luminescence, HEK293, GRIP1 co-expression, lit1-tk-luc, primary screen (AID 652126;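 further: 0% = DMSO-only wells and 100% = 3 µM delta7-dafachronic acid wells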)). Conditions: HEK293 ssDAF-12/GRIP1 lit1-tk-luc reporter, at 6.8 µM, active compounds read high.

Row | Compound | activation
1 | COc1ccc(C2C=C(C)Oc3c2c(=O)oc2ccccc32)cc1OC (stereo not given) | -0.69%
2 | Cc1ccc(OC(=O)N(C)C[C@@H]2OCc3cnnn3CCCC(=O)N([C@H](C)CO)C[C@@H]2C)cc1 | -0.97%
3 | COc1ccc(CNCCc2ccc3c(c2)OCO3)c(OC)c1OC | -0.57%
4 | CCOP(=S)(OCC)C(O)CCCCCn1c(=O)c(F)cn(C2CCCO2)c1=O (stereo not given) | 1.73% (active)
5 | O=c1c2ccccc2nc(/C=C/c2ccc(F)cc2)n1-c1ccccc1O | -0.65%
6 | c1cncc(CNCCc2c[nH]c3ccccc23)c1 | -0.72%
7 | O=C(CSC1c2ccccc2-c2ccccc21)N/N=C/c1ccccc1 | -0.76%
8 | COc1ccc(CNCCc2c[nH]c3ccccc23)cc1OC | 1.6% (active)
9 | COc1ccc2c(c1)NP(=S)(c1ccccc1)N2 (stereo not given) | 1.75% (active)
10 | COc1c(O)ccc2c1-c1c3c(cc4c1C(C2)N(C)CC4)OCO3 (stereo not given) | -0.77%
11 | CCNc1nc2[nH]c(=O)c3c(c2s1)OC(N)=C(C#N)C3c1cccs1 (stereo not given) | -0.98%
12 | CO[C@H]([C@H](C)/C=C/N(C)C=O)[C@@H](C)C(=O)CC[C@H](C)[C@H](O)[C@H](C)[C@H]1OC(=O)/C=C/C(C)=C/[C@H](O)[C@H](OC)C[C@@H]2C=CC[C@@H](C[C@H](OC)[C@@]3(CO3)[C@@H](OC)C[C@@H](OC)[C@@H]1C)O2 | -0.84%
13 | COP(=O)(Sc1ccccc1)C(Cc1ccccc1)NC(=O)OCc1ccccc1 (stereo not given) | -1.15%
14 | Cc1ccccc1CCC[C@@H](CC1CCCCC1)CN(C)C(=O)Oc1ccccc1 | -1.05%
15 | Cc1cc(C)c2c(c1)NP(=S)(c1ccccc1)N2 (stereo not given) | -0.09%
16 | N#CC1=C(N)Oc2c(c(=O)oc3ccccc23)C1c1ccccc1OC(=O)c1cccs1 (stereo not given) | 1.09% (active)
17 | C[C@]12CCC3C(CC[C@H]4[C@H](O)[C@H](O)CC[C@]34C)C1CC[C@@H]2O (stereo not given in full) | -0.82%
18 | CN(C)c1nc(N(C)C)nc(N(C#N)CCCl)n1 | -1.19%
19 | Clc1ccc2nc3c(c(-c4ccccc4)c2c1)CNCC3 | -0.92%
20 | CN(C)S(=O)(=O)c1cc(C(=O)N2CCC(C(=O)O)(c3ccccc3)CC2)ccc1Cl | -1.1%
